# Reference: publication PMC7862700, “An all-to-all approach to the identification of sequence-specific readers for epigenetic DNA modifications on cytosine”
# Columns and labels:
# Assay in all cases: DAPPL (digital affinity profiling via proximity ligation, sequencing); 10 mM Tris-HCl pH 7.5, 50 mM NaCl, 1 mM DTT, 4% glycerol, room temperature, 30 min; GST-TFs on glutathione beads, 16-mer random dsDNA library, 0.1% formaldehyde crosslink after washing; high values mean tight binding
# FEV = biological target: T1, FEV (Homo sapiens, UniProt Q99581 1-238); settings: protein: recombinant; tags: N-terminal GST; dsDNA, one strand shown
# T1 sequence: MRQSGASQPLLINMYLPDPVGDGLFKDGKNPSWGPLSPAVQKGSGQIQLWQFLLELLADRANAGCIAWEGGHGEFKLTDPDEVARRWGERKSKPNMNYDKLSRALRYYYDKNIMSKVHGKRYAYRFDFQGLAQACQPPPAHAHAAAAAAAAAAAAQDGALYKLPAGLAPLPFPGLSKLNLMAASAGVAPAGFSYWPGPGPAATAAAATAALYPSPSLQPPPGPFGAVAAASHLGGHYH
# Method in brief: (§1)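 Binding signal is each hexamer's read frequency for a factor divided by its frequency in the tag-only sample. The factors were GST-fused human transcription factors from yeast, captured on glutathione beads, DNA-barcoded and pooled with that sample. Pools were incubated with 200 nmole of a random double-stranded 16-mer DNA library in Tris/NaCl/DTT/glycerol buffer at room temperature for 30 min, then washed, crosslinked with 0.1% formaldehyde, proximity-ligated with BsaI/T4 ligase (1 h, 37 °C), PCR-amplified and sequenced on an Illumina NextSeq500.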
# ETV5 = ETV5 (Homo sapiens, UniProt P41161 1-510); settings: protein: recombinant; tags: N-terminal GST; dsDNA, one strand shown
# Method in brief: as §1
# HSF1 = HSF1 (Homo sapiens, UniProt Q00613 1-529); settings: protein: recombinant; tags: N-terminal GST; chain copies: 3; dsDNA, one strand shown
# Method in brief: as §1
# SPIC = biological target: T2, SPIC (Homo sapiens, UniProt Q8N5J4 1-248); settings: protein: recombinant; tags: N-terminal GST; dsDNA, one strand shown
# T2 sequence: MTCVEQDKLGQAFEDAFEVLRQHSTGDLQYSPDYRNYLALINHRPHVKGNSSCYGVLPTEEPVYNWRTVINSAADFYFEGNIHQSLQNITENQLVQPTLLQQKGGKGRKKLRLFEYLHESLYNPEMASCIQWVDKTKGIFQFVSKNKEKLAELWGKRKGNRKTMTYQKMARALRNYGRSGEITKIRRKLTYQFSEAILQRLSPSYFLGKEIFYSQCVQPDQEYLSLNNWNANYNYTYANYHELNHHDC
# Method in brief: as §1
# ELF4 = ELF4 (Homo sapiens, UniProt Q99607 1-663); settings: protein: recombinant; tags: N-terminal GST; dsDNA, one strand shown
# Method in brief: as §1
# ELK4 = biological target: T3, ELK4 (Homo sapiens, UniProt P28324-2 1-405); settings: protein: recombinant; tags: N-terminal GST; dsDNA, one strand shown
# T3 sequence: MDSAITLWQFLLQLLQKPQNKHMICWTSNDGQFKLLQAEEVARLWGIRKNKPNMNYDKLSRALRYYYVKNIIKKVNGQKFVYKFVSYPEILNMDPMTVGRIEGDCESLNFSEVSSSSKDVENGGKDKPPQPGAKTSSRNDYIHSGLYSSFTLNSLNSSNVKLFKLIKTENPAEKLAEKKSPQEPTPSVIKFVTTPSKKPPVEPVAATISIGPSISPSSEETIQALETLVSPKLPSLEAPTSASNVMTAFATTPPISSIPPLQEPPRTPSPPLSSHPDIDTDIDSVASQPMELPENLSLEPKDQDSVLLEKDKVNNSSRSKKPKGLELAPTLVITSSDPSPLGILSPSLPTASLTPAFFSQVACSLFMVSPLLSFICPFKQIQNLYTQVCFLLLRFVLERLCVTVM
# Method in brief: as §1
# ETV2 = biological target: T4, ETV2 (Homo sapiens, UniProt O00321 1-342); settings: protein: recombinant; tags: N-terminal GST; dsDNA, one strand shown
# T4 sequence: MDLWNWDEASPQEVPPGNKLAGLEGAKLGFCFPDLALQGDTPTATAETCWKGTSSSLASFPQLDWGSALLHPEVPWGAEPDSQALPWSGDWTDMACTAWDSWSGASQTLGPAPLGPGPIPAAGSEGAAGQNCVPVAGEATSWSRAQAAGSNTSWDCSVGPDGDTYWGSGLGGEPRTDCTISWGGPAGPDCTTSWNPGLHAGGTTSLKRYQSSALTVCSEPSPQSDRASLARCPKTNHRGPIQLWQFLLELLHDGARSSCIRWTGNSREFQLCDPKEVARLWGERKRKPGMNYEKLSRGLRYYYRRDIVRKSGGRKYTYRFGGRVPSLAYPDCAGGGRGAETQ
# Method in brief: as §1
# ELF3 = biological target: T5, ELF3 (Homo sapiens, UniProt P78545 1-371); settings: protein: recombinant; tags: N-terminal GST; dsDNA, one strand shown
# T5 sequence: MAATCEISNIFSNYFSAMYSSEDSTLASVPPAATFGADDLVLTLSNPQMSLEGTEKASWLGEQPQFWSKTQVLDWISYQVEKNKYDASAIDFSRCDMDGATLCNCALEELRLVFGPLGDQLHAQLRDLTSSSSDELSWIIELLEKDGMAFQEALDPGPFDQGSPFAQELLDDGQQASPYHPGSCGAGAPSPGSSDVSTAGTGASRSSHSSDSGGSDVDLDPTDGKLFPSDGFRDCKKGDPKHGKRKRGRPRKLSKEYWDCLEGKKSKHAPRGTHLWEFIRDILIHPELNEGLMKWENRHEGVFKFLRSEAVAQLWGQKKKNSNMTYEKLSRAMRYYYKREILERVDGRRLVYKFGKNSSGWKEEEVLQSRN
# Method in brief: as §1
# CRX = CRX (Homo sapiens, UniProt O43186 1-299); settings: protein: recombinant; tags: N-terminal GST; dsDNA, one strand shown
# Method in brief: as §1
# ETV1 = ETV1 (Homo sapiens, UniProt P50549 1-477); settings: protein: recombinant; tags: N-terminal GST; dsDNA, one strand shown
# Method in brief: as §1
# ERF = biological target: T6, ERF (Homo sapiens, UniProt P50548 1-548); settings: protein: recombinant; tags: N-terminal GST; dsDNA, one strand shown
# T6 sequence: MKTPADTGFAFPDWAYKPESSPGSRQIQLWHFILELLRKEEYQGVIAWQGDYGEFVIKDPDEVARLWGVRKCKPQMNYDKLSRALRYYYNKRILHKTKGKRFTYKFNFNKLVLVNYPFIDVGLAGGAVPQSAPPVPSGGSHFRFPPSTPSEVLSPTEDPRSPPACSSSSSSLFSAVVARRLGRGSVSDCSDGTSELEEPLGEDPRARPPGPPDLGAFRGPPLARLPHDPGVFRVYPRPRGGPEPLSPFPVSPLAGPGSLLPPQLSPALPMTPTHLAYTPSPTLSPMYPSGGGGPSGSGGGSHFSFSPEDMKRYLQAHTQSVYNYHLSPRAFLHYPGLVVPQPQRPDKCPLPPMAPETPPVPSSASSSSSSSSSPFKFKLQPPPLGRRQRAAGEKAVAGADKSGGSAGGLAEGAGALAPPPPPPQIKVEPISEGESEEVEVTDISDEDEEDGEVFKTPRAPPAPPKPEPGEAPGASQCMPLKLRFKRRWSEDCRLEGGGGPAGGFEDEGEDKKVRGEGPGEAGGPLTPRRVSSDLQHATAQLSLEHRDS
# Method in brief: as §1
# ETV3L = biological target: T7, ETV3L (Homo sapiens, UniProt Q6ZN32 1-361); settings: protein: recombinant; tags: N-terminal GST; dsDNA, one strand shown
# T7 sequence: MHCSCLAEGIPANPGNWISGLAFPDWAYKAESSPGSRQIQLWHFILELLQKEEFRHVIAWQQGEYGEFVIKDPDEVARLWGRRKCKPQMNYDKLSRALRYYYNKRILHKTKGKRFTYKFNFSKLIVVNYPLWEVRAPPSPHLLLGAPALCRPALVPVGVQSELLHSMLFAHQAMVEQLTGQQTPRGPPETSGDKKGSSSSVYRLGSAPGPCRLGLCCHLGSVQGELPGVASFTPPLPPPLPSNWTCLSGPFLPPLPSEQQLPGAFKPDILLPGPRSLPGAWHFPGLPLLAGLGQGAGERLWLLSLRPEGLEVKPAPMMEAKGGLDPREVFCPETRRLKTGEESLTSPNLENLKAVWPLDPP
# Method in brief: as §1
# ETS2 = biological target: T8, ETS2 (Homo sapiens, UniProt P15036 1-469); settings: protein: recombinant; tags: N-terminal GST; dsDNA, one strand shown
# T8 sequence: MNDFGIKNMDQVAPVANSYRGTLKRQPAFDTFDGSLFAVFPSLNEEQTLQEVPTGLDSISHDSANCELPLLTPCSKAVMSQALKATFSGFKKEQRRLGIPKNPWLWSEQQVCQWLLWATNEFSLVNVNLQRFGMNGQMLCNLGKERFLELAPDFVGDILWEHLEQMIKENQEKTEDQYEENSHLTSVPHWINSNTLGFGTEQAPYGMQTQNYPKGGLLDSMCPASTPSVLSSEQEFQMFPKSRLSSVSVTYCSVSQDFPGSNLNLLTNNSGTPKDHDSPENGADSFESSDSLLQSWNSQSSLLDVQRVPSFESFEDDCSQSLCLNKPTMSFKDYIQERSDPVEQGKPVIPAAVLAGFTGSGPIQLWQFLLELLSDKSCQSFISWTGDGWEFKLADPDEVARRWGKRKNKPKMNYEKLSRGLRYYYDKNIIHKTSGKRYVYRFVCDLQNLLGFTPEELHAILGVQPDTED
# Method in brief: as §1
# SPDEF = biological target: T9, SPDEF (Homo sapiens, UniProt O95238 1-335); settings: protein: recombinant; tags: N-terminal GST; dsDNA, one strand shown
# T9 sequence: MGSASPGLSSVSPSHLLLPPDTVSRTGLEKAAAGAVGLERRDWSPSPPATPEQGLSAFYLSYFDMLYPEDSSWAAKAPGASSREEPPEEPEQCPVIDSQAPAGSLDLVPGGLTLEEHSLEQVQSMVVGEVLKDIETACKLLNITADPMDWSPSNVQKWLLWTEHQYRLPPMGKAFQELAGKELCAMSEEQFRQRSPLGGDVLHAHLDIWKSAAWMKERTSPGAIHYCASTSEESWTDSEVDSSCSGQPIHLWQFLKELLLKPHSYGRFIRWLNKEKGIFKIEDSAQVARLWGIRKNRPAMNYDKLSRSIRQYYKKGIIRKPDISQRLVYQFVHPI
# Method in brief: as §1
# ETV7 = biological target: T10, ETV7 (Homo sapiens, UniProt Q9Y603 1-341); settings: protein: recombinant; tags: N-terminal GST; dsDNA, one strand shown
# T10 sequence: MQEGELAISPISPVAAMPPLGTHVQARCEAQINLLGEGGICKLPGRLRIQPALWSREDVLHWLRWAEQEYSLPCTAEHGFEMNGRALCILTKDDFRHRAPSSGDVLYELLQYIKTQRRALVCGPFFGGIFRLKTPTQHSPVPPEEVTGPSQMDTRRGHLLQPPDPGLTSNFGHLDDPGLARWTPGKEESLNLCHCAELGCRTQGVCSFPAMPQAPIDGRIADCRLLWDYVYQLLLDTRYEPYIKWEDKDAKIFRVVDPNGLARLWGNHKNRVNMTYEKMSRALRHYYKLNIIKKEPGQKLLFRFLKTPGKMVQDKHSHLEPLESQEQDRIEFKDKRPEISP
# Method in brief: as §1
# ELF5 = biological target: T11, ELF5 (Homo sapiens, UniProt Q9UKW6-2 1-255); settings: protein: recombinant; tags: N-terminal GST; dsDNA, one strand shown
# T11 sequence: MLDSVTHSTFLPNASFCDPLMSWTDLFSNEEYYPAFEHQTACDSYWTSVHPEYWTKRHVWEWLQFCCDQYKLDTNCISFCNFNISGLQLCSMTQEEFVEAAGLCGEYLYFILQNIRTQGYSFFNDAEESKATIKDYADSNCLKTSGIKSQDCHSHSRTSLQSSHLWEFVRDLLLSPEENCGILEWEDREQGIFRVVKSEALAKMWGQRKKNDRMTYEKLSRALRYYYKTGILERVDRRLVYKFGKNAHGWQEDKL
# Method in brief: as §1
# ETV3 = biological target: T12, ETV3 (Homo sapiens, UniProt P41162-2 1-143); settings: protein: recombinant; tags: N-terminal GST; dsDNA, one strand shown
# T12 sequence: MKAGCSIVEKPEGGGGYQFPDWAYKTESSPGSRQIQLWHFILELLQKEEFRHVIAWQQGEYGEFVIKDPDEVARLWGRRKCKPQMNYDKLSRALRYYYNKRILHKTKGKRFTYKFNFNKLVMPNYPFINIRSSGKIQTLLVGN
# Method in brief: as §1
# ETV6 = ETV6 (Homo sapiens, UniProt P41212 1-452); settings: protein: recombinant; tags: N-terminal GST; dsDNA, one strand shown
# Method in brief: as §1
# Chain of ETV5 (P41161 whole entry): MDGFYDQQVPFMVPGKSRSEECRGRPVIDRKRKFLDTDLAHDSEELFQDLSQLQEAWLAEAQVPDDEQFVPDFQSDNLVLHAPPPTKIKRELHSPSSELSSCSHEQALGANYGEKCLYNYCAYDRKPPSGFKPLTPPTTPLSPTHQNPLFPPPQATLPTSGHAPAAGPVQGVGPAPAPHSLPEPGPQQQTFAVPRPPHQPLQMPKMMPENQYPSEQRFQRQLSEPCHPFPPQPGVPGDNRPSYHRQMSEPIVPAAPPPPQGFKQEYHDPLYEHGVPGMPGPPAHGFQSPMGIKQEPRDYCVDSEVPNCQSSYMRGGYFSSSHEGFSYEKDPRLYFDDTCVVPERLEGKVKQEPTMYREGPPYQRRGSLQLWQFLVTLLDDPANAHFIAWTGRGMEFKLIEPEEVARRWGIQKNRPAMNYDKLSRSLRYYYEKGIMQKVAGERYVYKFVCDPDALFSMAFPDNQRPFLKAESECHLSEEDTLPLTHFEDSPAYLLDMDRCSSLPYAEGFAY
# Chain of ETV6 (P41212 whole entry): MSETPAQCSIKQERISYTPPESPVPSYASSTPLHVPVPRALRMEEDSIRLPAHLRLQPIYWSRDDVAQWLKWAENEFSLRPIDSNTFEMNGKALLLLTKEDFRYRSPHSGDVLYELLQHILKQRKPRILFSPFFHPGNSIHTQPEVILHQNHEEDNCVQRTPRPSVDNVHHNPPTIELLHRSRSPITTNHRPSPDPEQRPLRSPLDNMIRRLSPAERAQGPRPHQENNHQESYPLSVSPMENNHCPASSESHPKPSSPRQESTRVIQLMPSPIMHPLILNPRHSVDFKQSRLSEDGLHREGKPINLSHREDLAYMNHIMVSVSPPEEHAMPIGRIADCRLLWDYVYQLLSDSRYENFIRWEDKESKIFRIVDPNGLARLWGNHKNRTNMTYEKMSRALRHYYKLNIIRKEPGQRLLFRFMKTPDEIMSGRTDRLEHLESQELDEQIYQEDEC
# Chain of ETV1 (P50549 whole entry): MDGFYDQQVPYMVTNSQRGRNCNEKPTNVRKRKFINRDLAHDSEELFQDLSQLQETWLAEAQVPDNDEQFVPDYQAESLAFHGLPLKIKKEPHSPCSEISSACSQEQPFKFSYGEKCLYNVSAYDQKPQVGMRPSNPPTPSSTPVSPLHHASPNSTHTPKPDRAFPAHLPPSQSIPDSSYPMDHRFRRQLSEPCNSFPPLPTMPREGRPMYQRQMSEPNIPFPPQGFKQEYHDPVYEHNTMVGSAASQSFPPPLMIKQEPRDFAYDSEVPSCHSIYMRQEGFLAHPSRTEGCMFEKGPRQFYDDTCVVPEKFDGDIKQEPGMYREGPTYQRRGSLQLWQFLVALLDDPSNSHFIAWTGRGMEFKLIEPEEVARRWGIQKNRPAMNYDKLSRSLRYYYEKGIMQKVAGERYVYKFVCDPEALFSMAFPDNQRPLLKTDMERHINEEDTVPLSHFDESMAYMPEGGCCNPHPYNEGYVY
# Chain of CRX (O43186 whole entry): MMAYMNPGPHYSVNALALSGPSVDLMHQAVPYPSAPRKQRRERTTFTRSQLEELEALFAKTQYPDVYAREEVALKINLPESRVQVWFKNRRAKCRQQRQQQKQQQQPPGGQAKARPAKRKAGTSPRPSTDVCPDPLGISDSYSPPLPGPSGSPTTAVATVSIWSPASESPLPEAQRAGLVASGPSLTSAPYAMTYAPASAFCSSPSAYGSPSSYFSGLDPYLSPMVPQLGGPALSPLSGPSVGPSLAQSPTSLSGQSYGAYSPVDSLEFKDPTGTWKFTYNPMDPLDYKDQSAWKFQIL
# Chain of HSF1 (Q00613 whole entry): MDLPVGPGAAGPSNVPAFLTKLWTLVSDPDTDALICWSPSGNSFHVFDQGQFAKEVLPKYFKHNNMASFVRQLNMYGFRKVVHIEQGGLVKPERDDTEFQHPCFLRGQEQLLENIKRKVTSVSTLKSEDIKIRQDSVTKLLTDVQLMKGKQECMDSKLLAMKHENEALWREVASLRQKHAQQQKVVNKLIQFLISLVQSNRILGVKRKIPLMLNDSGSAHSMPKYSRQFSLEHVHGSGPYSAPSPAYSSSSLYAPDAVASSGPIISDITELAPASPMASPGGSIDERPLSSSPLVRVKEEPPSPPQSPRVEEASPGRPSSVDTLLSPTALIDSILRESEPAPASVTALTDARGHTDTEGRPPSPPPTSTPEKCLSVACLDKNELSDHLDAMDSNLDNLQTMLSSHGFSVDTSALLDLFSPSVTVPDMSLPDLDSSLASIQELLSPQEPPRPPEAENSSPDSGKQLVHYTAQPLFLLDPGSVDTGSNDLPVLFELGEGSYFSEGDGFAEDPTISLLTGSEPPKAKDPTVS
# Chain of ELF4 (Q99607 whole entry): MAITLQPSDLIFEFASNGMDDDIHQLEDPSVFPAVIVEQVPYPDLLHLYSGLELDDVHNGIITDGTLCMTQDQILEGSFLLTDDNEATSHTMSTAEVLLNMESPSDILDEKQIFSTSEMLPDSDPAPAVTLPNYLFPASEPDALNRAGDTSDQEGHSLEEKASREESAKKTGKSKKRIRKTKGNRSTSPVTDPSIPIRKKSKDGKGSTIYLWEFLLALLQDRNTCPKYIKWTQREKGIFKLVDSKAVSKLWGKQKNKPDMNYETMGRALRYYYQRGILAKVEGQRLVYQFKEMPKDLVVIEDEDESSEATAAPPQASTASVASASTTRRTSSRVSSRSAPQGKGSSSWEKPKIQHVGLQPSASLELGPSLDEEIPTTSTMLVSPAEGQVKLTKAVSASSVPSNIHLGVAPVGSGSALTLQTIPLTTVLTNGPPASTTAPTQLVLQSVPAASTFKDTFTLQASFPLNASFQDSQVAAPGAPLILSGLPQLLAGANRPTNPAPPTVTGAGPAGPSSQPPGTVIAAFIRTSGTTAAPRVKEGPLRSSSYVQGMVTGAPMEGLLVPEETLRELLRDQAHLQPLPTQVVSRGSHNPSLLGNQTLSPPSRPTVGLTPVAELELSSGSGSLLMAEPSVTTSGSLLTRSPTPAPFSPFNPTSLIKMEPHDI
sequence,measurement,setting,value
CTCGAC,binding signal,FEV,"1.41 fold enrichment (6-mer frequency, TF over GST control)"
same,binding signal,ETV5,"1.47 fold enrichment (6-mer frequency, TF over GST control)"
same,binding signal,HSF1,"1.77 fold enrichment (6-mer frequency, TF over GST control)"
same,binding signal,SPIC,"1.58 fold enrichment (6-mer frequency, TF over GST control)"
same,binding signal,ELF4,"1.58 fold enrichment (6-mer frequency, TF over GST control)"
same,binding signal,ELK4,"1.49 fold enrichment (6-mer frequency, TF over GST control)"
same,binding signal,ETV2,"1.39 fold enrichment (6-mer frequency, TF over GST control)"
same,binding signal,ELF3,"1.31 fold enrichment (6-mer frequency, TF over GST control)"
same,binding signal,CRX,"1.32 fold enrichment (6-mer frequency, TF over GST control)"
same,binding signal,ETV1,"1.58 fold enrichment (6-mer frequency, TF over GST control)"
same,binding signal,ERF,"1.48 fold enrichment (6-mer frequency, TF over GST control)"
same,binding signal,ETV3L,"1.37 fold enrichment (6-mer frequency, TF over GST control)"
same,binding signal,ETS2,"1.45 fold enrichment (6-mer frequency, TF over GST control)"
same,binding signal,SPDEF,"1.42 fold enrichment (6-mer frequency, TF over GST control)"
same,binding signal,ETV7,"1.37 fold enrichment (6-mer frequency, TF over GST control)"
same,binding signal,ELF5,"1.38 fold enrichment (6-mer frequency, TF over GST control)"
same,binding signal,ETV3,"1.45 fold enrichment (6-mer frequency, TF over GST control)"
same,binding signal,ETV6,"1.63 fold enrichment (6-mer frequency, TF over GST control)"
